# GPR151 ag: activates the human receptor GPR151; Q8TDV0; PathHunter beta-arrestin GPR151 cells, luminescence; activation, % at 11.2 µM; actives 1% (n = 650,000); AID 1508602; in the data active = activation above about 4.9%;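 also: 0% = median of compound wells and 100% = cells with positive control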
# Target sequence (Q8TDV0 whole entry, looked up): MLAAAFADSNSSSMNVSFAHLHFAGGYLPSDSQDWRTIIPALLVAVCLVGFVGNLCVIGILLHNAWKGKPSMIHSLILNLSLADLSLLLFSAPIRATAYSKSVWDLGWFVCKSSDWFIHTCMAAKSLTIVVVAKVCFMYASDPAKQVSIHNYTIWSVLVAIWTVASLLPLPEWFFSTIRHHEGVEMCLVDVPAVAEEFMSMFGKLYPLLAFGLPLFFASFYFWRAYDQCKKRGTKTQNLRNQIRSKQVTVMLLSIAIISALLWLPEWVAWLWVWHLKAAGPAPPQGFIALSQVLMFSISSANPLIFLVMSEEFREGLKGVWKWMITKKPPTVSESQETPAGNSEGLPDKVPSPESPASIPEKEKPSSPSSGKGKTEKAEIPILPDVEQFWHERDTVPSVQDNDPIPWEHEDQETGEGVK
# FBW7 activator: human FBW7 E3 ligase activation, primary screen; normalized activity (activation), % at 26.1 µM; actives 0.13% (n = 650,000); Q969H0; AlphaScreen FBW7–phospho-cyclin E peptide binding, activator screen; in the data active = normalized activity above about 1.9%;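 also: purified mutant Fbw7 with reduced substrate affinity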
# TEAD-YAP inh: TEAD-YAP interaction inhibition; HEK-TIYL cells, TEAD-Gal4/YAP UAS-luciferase luminescence; inhibition, % at 9.12 µM; actives 1.4% (n = 640,000); in the data active = inhibition above about 32%;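 also: 0% = median of test compound wells and 100% = reference inhibitor wells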
# MITF primary: blocks human microphthalmia-associated transcription factor | AlphaScreen MITF homodimerization, bead proximity signal | inhibition, % at 2.6 µM | AID 1259374 | actives 0.91% (n = 650,000); in the data active = inhibition above about 50%;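 also: 0% = vehicle wells with protein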
# GPR151 confirm: confirmation of human GPR151 activators | 6,700 tested, under 10 active | GPR151 PathHunter beta-arrestin cells, luminescence, 90 min; % of EA-reagent control over plate median | activation, % at 11.2 µM | shares compounds with GPR151 ag;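 active = mean percent activation across replicates above the confirmation screen cutoff of 4.91%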
# GPR119 counter: counter-screen for GPR151 activators: effect on human GPR119 | shares compounds with GPR151 ag | GPR119 PathHunter beta-arrestin cells, luminescence, 90 min; 0 = compound-well median, 100 = enzyme-acceptor control | activation, % at 11.2 µM | actives 0.3% (n = 6,700) | AID 1508611;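 active = mean percent activation in the counterscreen above 29.09%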;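 also: counterscreen on off-target GPR119 to flag nonselective hits from the GPR151 activator screen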
# An asterisk follows results filed as active; / = not tested or not shown. A selection: hits, their analogues and other compounds. The true share with any hit is near 3.4%.
SMILES,GPR151 ag,FBW7 activator,TEAD-YAP inh,MITF primary,GPR151 confirm,GPR119 counter
O=C(NCCc1ccc(O)cc1)c1cnc(-c2ccc(N3CCOCC3)nc2)s1,5.1*,0.2,-0.1,-1.6,-1.1,-3.6
CCOc1ccc(/C=N/Nc2snc(SC)c2C#N)cc1,0.9,0.0,-9.2,7.8,/,/
COc1ccc(/C=N/NC(=O)COc2ccc(Cl)cc2Cl)cc1O,9.4*,-0.1,3.7,2.4,0.2,-1.1
CCOC(=O)C1CCN(C(=O)Nc2ccc(Cl)cc2Cl)CC1,5.4*,-0.1,-1.9,-8.2,0.0,-2.0
CS(=O)(=O)N(CC(=O)Nc1cccc(Cl)c1)c1ccccc1,0.9,0.1,3.9,1.9,/,/
O=C(NNC(=O)c1ccccc1I)c1cccs1,5.8*,0.2,-1.5,4.0,-0.5,-10.9
C/C(=C\c1ccccc1)CN1CCC(C(=O)NC(C)C)CC1,5.1*,0.1,10.4,44.0,-0.8,-5.3
COc1ccc2nc(NC(=O)c3cc(Br)ccc3Cl)sc2c1,-1.1,0.0,-18.3,1.2,/,/
CC1(C)CC(=O)C(C=NCCc2cccc(Cl)c2)=C(O)C1,5.4*,-0.2,20.6,6.4,-0.6,-15.9
O=C(c1cc2c(ccc3ccccc32)oc1=O)N1CCOCC1,0.3,-0.1,-29.2,-5.5,/,/
CC(=O)Nc1ccc(S(=O)(=O)c2ccc([N+](=O)[O-])cc2)cc1,-1.6,-0.1,1.7,-5.6,/,/
COC(=O)C(CSC1CCCCO1)NC(=O)C(Cc1ccccc1)NC(=O)OC(C)(C)C (centres undefined),-0.2,-0.1,-2.0,20.3,/,/
Nc1nc(Nc2ccc(Oc3ccccc3)cc2)cc(-c2csc3ccccc23)n1,6.7*,0.0,52.0*,5.2,0.1,1.6
CCOc1ccc2nc(N3CCN(S(=O)(=O)c4ccccc4)CC3)sc2c1,-0.1,0.1,13.4,1.8,/,/
CCOC(=O)CC1=CSC2=NC(C(F)(F)F)(C(F)(F)F)NC(=O)N12,5.6*,0.0,7.1,5.1,0.5,-2.4
Cc1cc(C)n2nc(C(=O)Nc3ccc(C#N)cc3)cc2n1,1.3,-0.1,-31.7,11.3,/,/
CCCCOC(=O)c1cccc(NC(=S)NC(=O)c2cc(OC)c(OC)c(OC)c2)c1,5.1*,-0.1,-8.3,6.0,0.0,0.1
COC(=O)c1ccc(OCC(O)CN2CCN(c3ccccc3OC)CC2)cc1 (centres undefined),10.7*,0.1,19.7,-7.9,0.3,1.7
CN1CCCc2cc(C(CN)N3CCCCC3)ccc21 (centres undefined),6.7*,-0.2,12.2,23.8,0.1,-8.6
Oc1cccc(Nc2nc(-c3ccncc3)cs2)c1,-0.9,-0.2,3.1,6.0,/,/
CN(C)CC(O)COc1ccc(C(C)(C)C)cc1 (centres undefined),-0.5,0.1,1.2,13.5,/,/
N#CC(C#N)c1nc2cc3c(cc2nc1Cl)OCCO3,0.4,-0.1,3.9,6.2,/,/
Cc1ccc(NC(=O)c2cc3c(=O)n4ccccc4nc3n2C)cc1F,5.6*,0.8,0.9,13.8,0.3,-1.9
CCN1CCN(CCCNC(=O)C2CCN(c3nc4c(C)cc(C)cc4s3)CC2)CC1,-0.6,0.2,1.3,11.0,/,/
Cc1ccc(OCCNC(=O)C(=O)NCc2ccco2)cc1,6.5*,-0.1,32.7*,2.3,-0.2,-4.5
SMILES,GPR151 ag,FBW7 activator,TEAD-YAP inh,MITF primary,GPR151 confirm,GPR119 counter
COc1ccc(OCC(=O)NCCSc2ccccc2)cc1,10.2*,0.0,-22.0,0.7,0.1,7.4
O=C(Nc1ccc(Nc2cc(-n3ccnc3)ncn2)cc1)C(c1ccccc1)c1ccccc1,1.0,0.3,27.5,20.6,/,/
O=C(Nc1ccc(S(=O)(=O)N2CCCCCC2)cc1)C(Cl)(Cl)Cl,6.7*,-0.1,-0.1,5.7,0.0,-7.4
NC(=O)CSc1nnc(-c2cccc(F)c2)n1N,-1.1,0.7,-7.8,13.4,/,/
CCOC(=O)CNc1c(-c2ccc(OC)c(O)c2)nc2ccc(C)cn12,5.5*,-0.1,-34.4,10.2,-0.4,0.8
N#Cc1ccc(NC(=O)COC(=O)CCC(=O)c2ccc3c(c2)OCCO3)cc1,11.0*,0.0,-3.5,-1.9,6.8*,10.5
Oc1ccc(CCNc2nc(Nc3ccc(C(F)(F)F)cc3)nc3c2ncn3-c2ccsc2)cc1,-1.3,0.2,25.4,0.1,/,/
CC(C)CC(=O)N1CCC(n2nnc3ccccc3c2=O)CC1,6.0*,1.1,0.3,27.2,1.0,5.1
COC(=O)CCC(=O)OC1(C)C(=O)C=C2C=C(C3CC3)OC=C2C1=O (centres undefined),5.8*,0.1,/,17.3,-0.1,9.1
CCn1c2ccccc2c2cc(CN3CCN(C(=O)c4cccc(OC)c4OC)CC3)ccc21,0.7,-0.2,-1.6,18.5,/,/
CCCCNC1CCN(c2nc(C)c3cc(C)ccc3n2)CC1,-0.6,0.0,1.5,2.5,/,/
C=CCN1C(=O)/C(=C\c2cc(Br)c(O)c(Br)c2)SC1=Nc1ccccc1,-1.8,-0.3,-3.9,-4.5,/,/
CC(C)CC(=O)N1CCC(c2nc3c(nnn3Cc3cccc(F)c3)c(=O)[nH]2)CC1,5.6*,0.0,5.3,3.4,1.3,7.0
O=C(Nc1cc(Sc2ccc(F)cc2)cc([N+](=O)[O-])c1)c1oc(=O)c2ccccc2c1-c1ccccc1,-1.9,0.1,-4.0,4.0,/,/
COCC(C)NCC(O)COc1cc(Cl)ccc1Cl (centres undefined),14.4*,-0.1,1.6,17.6,0.7,6.6
CC(=O)Nc1ccc(S(=O)(=O)NCCNC(=O)c2ccccc2F)cc1,6.3*,-0.1,-8.8,4.1,-1.6,-13.2
CCCn1c(=O)[nH]c2c(C(N)=O)nc(-c3cccs3)nc21,-0.1,-0.1,1.1,-10.2,/,/
N/C(CC(=O)Nc1cccc(C(F)(F)F)c1)=N\O,1.1,0.0,0.1,7.2,/,/
COc1ccc(CC(=O)N2CC(=O)Nc3ccccc32)cc1OC,0.1,0.0,24.8,7.5,/,/
O=C(C1CCN(Cc2ccc3c(c2)OCO3)CC1)N1CCOCC1,5.2*,0.0,-3.7,25.6,-0.3,10.4
COc1cc2ccccc2cc1C(=O)Nc1nc2c(s1)CCCC2,-1.4,0.4,-70.4,-9.0,/,/
O=C(Nc1cccc([N+](=O)[O-])c1)c1ccco1,-1.4,0.1,1.5,-1.1,/,/
COc1ccc(CSc2nnnn2C)cc1F,5.5*,0.1,-7.7,3.4,-0.1,-7.0
